39 compounds from PubChem BioAssay (NCI) can be followed below.

SMILES strings stand for the structures. The panel holds about 79,000 compounds, 15% with a hit somewhere; the sample as a whole holds those more often. Values without a mark were called inactive. Calls of active or inactive are those of the source. No stated cut-off is given here; in the data, active means growth inhibition above about 70%; inactive means the rest.

A short description of the first test: NCI Yeast Anticancer Drug Screen. Data for the cln2 rad14 strain (AID 165).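 Further: 0% = growth equal to vehicle treated cultures.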 Conditions: S. cerevisiae cln2 rad14 strain, at 50.0 µM (retest, dose inferred, filed as 5.0), stronger effect = higher value. The method in brief: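 cln2 rad14 yeast strain; compound exposure; growth inhibition read vs vehicle controls.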
With `Cc1cn(C2CC(Br)C(COC(c3ccccc3)(c3ccccc3)c3ccccc3)O2)c(=O)[nH]c1=O` (stereo not drawn), the growth inhibition was 97% (active).

Regarding `CC1CCN(CCOC(=O)C(c2ccccc2)C2C=CCCC2)C1` (stereo not drawn), the growth inhibition was 37%.

Turning to `C=CC(c1ccccc1)[C@@]1(OC(C)=O)C(=O)C(=O)OC1C1COC(C)(C)O1` (stereo partly drawn), the growth inhibition is 94% (active).

Take `CC(C)S(=O)(=O)ON1C(=O)c2ccc(N(C)C)cc2C1=O`: the growth inhibition is 42%.

As for `CCCC(Sc1ccccc1)c1ccccc1NC(C)=O` (stereo not drawn), the growth inhibition was 33%.

As to `Oc1c(C(Nc2ccccn2)c2ccccc2)ccc2cccnc12` (stereo not drawn), the growth inhibition was 94% (active).

In the case of `CC(=O)NC1=C(Cl)C(=O)c2ccccc2C1=O`, the growth inhibition is 99% (active).

Consider `CC1OC(c2ccc3c(c2)OCO3)OC1C` (stereo not drawn), for which the growth inhibition is -2%.

Turning to `CN(C)CC(CN1CCCC1)C(=O)c1ccccc1` (stereo not drawn), the growth inhibition is 33%.

As for `O=S(=O)(O)c1ccc2c(c1)C1C(C3C2C2(Cl)C(Cl)=C(Cl)C3(Cl)C2(Cl)Cl)C2(Cl)C(Cl)=C(Cl)C1(Cl)C2(Cl)Cl` (stereo not drawn), the growth inhibition was 89% (active).

Take `Cc1cc(Cl)nc2ccc(Cc3ccc4nc(Cl)cc(C)c4c3)cc12`: the growth inhibition is 13%.

Turning to `CC1CCC2(C)C(CC=C(C=O)C2(O)C=O)C12CO2` (stereo not drawn), the growth inhibition was 99% (active).

Consider `Cc1c(C)c(C)c(C(=O)c2ccccc2C(=O)NCCSC(C)(C)C)c(C)c1C`, for which the growth inhibition was 41%.

Consider `O=[N+]([O-])C(=C1Nc2ccccc2N1)C(Cl)=C(Cl)Cl`, for which the growth inhibition is 10%.

Consider `CCCCNc1ccc(C(=O)OC2CCN(C)CC2)c(Cl)c1`, for which the growth inhibition was 96% (active).

For the compound `CC(C)(C)OC(=O)c1ccc(NCC2=C(Br)C(=O)C=CC2=O)cc1`, the growth inhibition was 94% (active).

Take `N#CC(c1ccc(Cl)cc1)c1ccc([N+](=O)[O-])cc1` (stereo not drawn): the growth inhibition is 53%.

For `O=C(CC(=O)c1ccccc1NC1=Cc2ccccc2C(=O)C1=O)C(=O)NC1=C(Cl)C(=O)c2ccccc2C1=O`, the growth inhibition was 66%.

Consider `O=S(=O)(Nc1ccc2c3c(cccc13)C=C2)c1ccccc1`, for which the growth inhibition was 96% (active).

`CC(=O)c1cccc(NC(=O)C(=O)NNc2n[nH]c(=S)n2N)c1`: the growth inhibition was 77% (active).

In the case of `Nc1ncc(C(=O)c2ccccc2)cc1[N+](=O)[O-]`, the growth inhibition was -22%.

As for `COc1ccc2cc(C3CCCC3(C)CC(=O)O)ccc2c1` (stereo not drawn), the growth inhibition is 7%.

Turning to `CNc1ccc(N=O)cc1`, the growth inhibition was 81% (active).

For the compound `S=c1sc2nc(Cl)nc(Cl)c2s1`, the growth inhibition was 99% (active).

For `CC(=O)O/C=C1\c2ccccc2CCC1c1ccc2ccccc2c1` (stereo not drawn), the growth inhibition is -22%.

`CC1(C)C2CCC(C2)C1OC(=O)c1ccccc1C(=O)O` (stereo not drawn): the growth inhibition was 15%.

As for `Cc1cc(=O)oc2c3c(ccc12)OC(c1ccc(Br)cc1)CC3=O` (stereo not drawn), the growth inhibition was 27%.

Consider `Cc1cc(N(CCOS(C)(=O)=O)CCOS(C)(=O)=O)ccc1C=Nc1cccc(Cl)c1`, for which the growth inhibition was 57%.

With `CN(C)CCOc1cc2c(c3ccccc13)-c1ccccc1C2O` (stereo not drawn), the growth inhibition was 31%.

With `NC(=S)C(=Nc1ccccc1F)Nc1ccccc1F`, the growth inhibition was 35%.

Consider `CCCCOc1ccc(NC(=S)Nc2ccc(OCCN(CC)CC)cc2)cc1`, for which the growth inhibition is 35%.

`CC1CCN(CC(=O)N2c3ccccc3Sc3cc4ccccc4cc32)CC1`: the growth inhibition is -4%.

On to `CC(C)C1COC(c2ccc3ccccc3c2-c2c(O[Si](C)(C)C(C)(C)C)ccc3ccccc23)=N1` (stereo not drawn), for which the growth inhibition was 13%.

Consider `CN(C)c1ccc(/C=C(\C#N)c2cccc(Cl)c2)cc1`, for which the growth inhibition was -25%.

On to `CCN(CC)CCNc1ccc(C)c2oc3ccc(O)cc3c(=O)c12`, for which the growth inhibition is 22%.

Turning to `CN(C)CC1CCc2c(ccc3ccccc23)C1=O` (stereo not drawn), the growth inhibition was 46%.

For the compound `C[C@]12CCC(=O)C=C1CC[C@@H]1[C@@H]2[C@@H](O)C[C@@]2(C)[C@H]1CC[C@]2(O)C(=O)COC(=O)CCC1CCCC1`, the growth inhibition was 96% (active).

Take `O=C(CSc1nnc(Cc2ccccc2)o1)Nc1ccc(Cl)cc1[N+](=O)[O-]`: the growth inhibition is 51%.

As to `Cc1cccc2c1Oc1ccccc1C2N1C(=O)/C(=C/c2ccccc2Cl)SC1=S` (stereo not drawn), the growth inhibition is 1%.

Staying with this test, now noted: S. cerevisiae cln2 rad14 strain, at 50.0 µM, stronger effect = higher value.
Consider `Cc1cn(C2CC(Br)C(COC(c3ccccc3)(c3ccccc3)c3ccccc3)O2)c(=O)[nH]c1=O` (stereo not drawn), for which the growth inhibition was 96.8% (active).

Consider `CC1CCN(CCOC(=O)C(c2ccccc2)C2C=CCCC2)C1` (stereo not drawn), for which the growth inhibition is 41.8%.

`C=CC(c1ccccc1)[C@@]1(OC(C)=O)C(=O)C(=O)OC1C1COC(C)(C)O1` (stereo partly drawn): the growth inhibition is 86.9% (active).

`CC(C)S(=O)(=O)ON1C(=O)c2ccc(N(C)C)cc2C1=O`: the growth inhibition was 95.4% (active).

As to `CCCC(Sc1ccccc1)c1ccccc1NC(C)=O` (stereo not drawn), the growth inhibition is 37%.

As to `Oc1c(C(Nc2ccccn2)c2ccccc2)ccc2cccnc12` (stereo not drawn), the growth inhibition was 93% (active).

Regarding `CC(=O)NC1=C(Cl)C(=O)c2ccccc2C1=O`, the growth inhibition was 98.8% (active).

Take `CC1OC(c2ccc3c(c2)OCO3)OC1C` (stereo not drawn): the growth inhibition is 70.7% (active).

Take `CN(C)CC(CN1CCCC1)C(=O)c1ccccc1` (stereo not drawn): the growth inhibition is 11.2%.

`O=S(=O)(O)c1ccc2c(c1)C1C(C3C2C2(Cl)C(Cl)=C(Cl)C3(Cl)C2(Cl)Cl)C2(Cl)C(Cl)=C(Cl)C1(Cl)C2(Cl)Cl` (stereo not drawn): the growth inhibition was 83.7% (active).

As for `Cc1cc(Cl)nc2ccc(Cc3ccc4nc(Cl)cc(C)c4c3)cc12`, the growth inhibition was 15.4%.

Consider `CC1CCC2(C)C(CC=C(C=O)C2(O)C=O)C12CO2` (stereo not drawn), for which the growth inhibition is 92.9% (active).

With `Cc1c(C)c(C)c(C(=O)c2ccccc2C(=O)NCCSC(C)(C)C)c(C)c1C`, the growth inhibition is 76.6% (active).

Turning to `O=[N+]([O-])C(=C1Nc2ccccc2N1)C(Cl)=C(Cl)Cl`, the growth inhibition was -13.8%.

Consider `CCCCNc1ccc(C(=O)OC2CCN(C)CC2)c(Cl)c1`, for which the growth inhibition was 84% (active).

Regarding `CC(C)(C)OC(=O)c1ccc(NCC2=C(Br)C(=O)C=CC2=O)cc1`, the growth inhibition was 89.1% (active).

For `N#CC(c1ccc(Cl)cc1)c1ccc([N+](=O)[O-])cc1` (stereo not drawn), the growth inhibition is 3.95%.

For the compound `O=C(CC(=O)c1ccccc1NC1=Cc2ccccc2C(=O)C1=O)C(=O)NC1=C(Cl)C(=O)c2ccccc2C1=O`, the growth inhibition was 82.7% (active).

For `O=S(=O)(Nc1ccc2c3c(cccc13)C=C2)c1ccccc1`, the growth inhibition was 61.3%.

As to `CC(=O)c1cccc(NC(=O)C(=O)NNc2n[nH]c(=S)n2N)c1`, the growth inhibition is 92.4% (active).

With `Nc1ncc(C(=O)c2ccccc2)cc1[N+](=O)[O-]`, the growth inhibition is 38.9%.

For `COc1ccc2cc(C3CCCC3(C)CC(=O)O)ccc2c1` (stereo not drawn), the growth inhibition is 11.1%.

As for `CNc1ccc(N=O)cc1`, the growth inhibition is 74.7% (active).

As for `S=c1sc2nc(Cl)nc(Cl)c2s1`, the growth inhibition is 89.5% (active).

On to `CC(=O)O/C=C1\c2ccccc2CCC1c1ccc2ccccc2c1` (stereo not drawn), for which the growth inhibition was 1.45%.

Consider `CC1(C)C2CCC(C2)C1OC(=O)c1ccccc1C(=O)O` (stereo not drawn), for which the growth inhibition was 76.2% (active).

Take `Cc1cc(=O)oc2c3c(ccc12)OC(c1ccc(Br)cc1)CC3=O` (stereo not drawn): the growth inhibition was -12.8%.

For `Cc1cc(N(CCOS(C)(=O)=O)CCOS(C)(=O)=O)ccc1C=Nc1cccc(Cl)c1`, the growth inhibition was 13.1%.

In the case of `CN(C)CCOc1cc2c(c3ccccc13)-c1ccccc1C2O` (stereo not drawn), the growth inhibition is 38.1%.

On to `NC(=S)C(=Nc1ccccc1F)Nc1ccccc1F`, for which the growth inhibition is 5.55%.

In the case of `CCCCOc1ccc(NC(=S)Nc2ccc(OCCN(CC)CC)cc2)cc1`, the growth inhibition was 80.8% (active).

Take `CC1CCN(CC(=O)N2c3ccccc3Sc3cc4ccccc4cc32)CC1`: the growth inhibition is 23.8%.

Turning to `CC(C)C1COC(c2ccc3ccccc3c2-c2c(O[Si](C)(C)C(C)(C)C)ccc3ccccc23)=N1` (stereo not drawn), the growth inhibition is 92.7% (active).

With `CN(C)c1ccc(/C=C(\C#N)c2cccc(Cl)c2)cc1`, the growth inhibition is 69.4%.

In the case of `CCN(CC)CCNc1ccc(C)c2oc3ccc(O)cc3c(=O)c12`, the growth inhibition was 25.1%.

`CN(C)CC1CCc2c(ccc3ccccc23)C1=O` (stereo not drawn): the growth inhibition was 39.7%.

For `C[C@]12CCC(=O)C=C1CC[C@@H]1[C@@H]2[C@@H](O)C[C@@]2(C)[C@H]1CC[C@]2(O)C(=O)COC(=O)CCC1CCCC1`, the growth inhibition is 82.7% (active).

Take `O=C(CSc1nnc(Cc2ccccc2)o1)Nc1ccc(Cl)cc1[N+](=O)[O-]`: the growth inhibition was 21.8%.

As for `Cc1cccc2c1Oc1ccccc1C2N1C(=O)/C(=C/c2ccccc2Cl)SC1=S` (stereo not drawn), the growth inhibition is 16.4%.
